Each structure is given as a SMILES string. Records with an inconclusive call do not appear. Unmarked numbers belong to inactive results. Active and inactive are the calls of the source. Calls come from the whole dose curve; as a rule, active = well fitted activation curve with a large enough effect in the signal ratio, with a control signal flat; inconclusive = small, poorly fitted or top-dose-only effect, or a change in a side signal; inactive = flat fitted curve, though single readings scatter; the % refers to the signal ratio.

Thyrotropin receptor (Homo sapiens), sequence (P16473 whole entry, looked up): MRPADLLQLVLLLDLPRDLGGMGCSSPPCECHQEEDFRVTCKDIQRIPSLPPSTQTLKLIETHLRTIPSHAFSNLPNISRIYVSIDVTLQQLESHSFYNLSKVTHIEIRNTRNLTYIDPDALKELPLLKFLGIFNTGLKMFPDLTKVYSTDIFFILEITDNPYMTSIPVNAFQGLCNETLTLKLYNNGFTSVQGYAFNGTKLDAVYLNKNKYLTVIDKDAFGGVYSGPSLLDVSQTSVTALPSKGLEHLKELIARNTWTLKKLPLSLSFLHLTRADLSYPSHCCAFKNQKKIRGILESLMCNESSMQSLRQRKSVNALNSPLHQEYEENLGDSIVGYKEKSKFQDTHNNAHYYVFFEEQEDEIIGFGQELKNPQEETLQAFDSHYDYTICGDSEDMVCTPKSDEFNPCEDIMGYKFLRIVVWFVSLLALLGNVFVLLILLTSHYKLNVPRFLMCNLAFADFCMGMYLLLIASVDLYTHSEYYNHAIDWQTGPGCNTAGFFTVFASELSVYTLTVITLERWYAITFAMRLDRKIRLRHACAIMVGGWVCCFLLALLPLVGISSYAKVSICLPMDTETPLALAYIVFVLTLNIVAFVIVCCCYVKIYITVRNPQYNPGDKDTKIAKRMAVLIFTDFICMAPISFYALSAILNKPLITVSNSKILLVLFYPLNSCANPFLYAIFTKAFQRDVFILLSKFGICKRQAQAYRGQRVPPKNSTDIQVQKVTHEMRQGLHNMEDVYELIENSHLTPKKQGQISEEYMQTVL

The target in the test is Thyrotropin receptor (Homo sapiens) (UniProt P16473). The experiment in a line: Secondary Concentration-Response Assay for Agonists of the Thyroid Stimulating Hormone Receptor: HTRF Activity Detection.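 Note: HEK 293 cells stably expressing human TSHR with RO 20-1724 phosphodiesterase inhibitor; % of control where 0% means no effect.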 Conditions: HEK293-TSHR cells, cAMP HTRF ratio, 30 min; series mostly up to 91.7 µM. The text has this:
NIH Chemical Genomics Center [NCGC]
NIH Molecular Libraries Screening Centers Network [MLSCN]
PI Name: Dr. Marvin Gershengorn, NIH
Confirmation of Thyroid Stimulating Hormone Receptor Agonists
TSH is an alpha/beta heterodimeric glycoprotein hormone secreted from the anterior pituitary gland which belongs to the glycoprotein hormone family. The actions of TSH are mediated by a seven-transmembrane receptor, which upon TSH binding couples preferentially to the G-alpha (s) protein (Gs), resulting in activation of adenylate cyclase and increase in cyclic adenosine 3', 5' monophosphate (cAMP). The TSH receptor (THSR) is mainly expressed in thyroid follicular cells and regulates their growth and function. Recombinant TSH is used to activate TSHR in patients with thyroid cancer receiving thyroid hormone suppression therapy and to screen for residual tumor after surgery, but it is expensive and must be administered intramuscularly. An orally active small molecule TSHR agonist would serve as an invaluable research tool for studying TSHR pharmacology and physiology, and would have multiple advantages in therapeutic settings. However, no selective small molecule agonist of the TSH receptor exists, and no small molecule screen for TSHR agonists has ever been reported.
A confirmatory assay of putative TSHR agonists was conducted on a different TSHR transfected HEK 293 cell line, using an orthogonal detection technology to measure cAMP stimulation: antibody-based Homogeneous Time Resolved Fluorescence (HTRF).
NCGC Assay Protocol Summary:
Homogeneous Time Resolved Fluorescence (HTRF) cAMP Assay. HEK 293 cells stably transfected with a vector containing the TSHR and maintained under hygromycin selection were obtained from the laboratory of Dr. Marvin Gershengorn. […] Plates were measured using the Envision plate reader (PerkinElmer, Boston, MA) with excitation at 330 nm and emissions of 615 nm and 660 nm.
Keywords: Thyroid-stimulating hormone TSH, TSHR, TSHR agonist, quantitative high throughput screening, qHTS, HTS, probe identification, CNG, cAMP, cyclic nucleotide gated ion channel PubChem
Take `C=CCN1C(=O)C2(C(C(=O)OC)=C(N)Oc3c2c(=O)oc2ccccc32)c2ccccc21` (stereo not drawn): the outcome was inactive. For `O=c1[nH]c(=O)n(Cc2ccco2)c(O)c1C=NC1CC1`, the activation was -0.432% [at 0.00035 µM]. For the molecule `CCOC(=O)C1=C(N)Oc2c(c(=O)oc3ccccc23)C12C(=O)N(C)c1ccccc12` (stereo not drawn), the result was inactive.

Source of the values: PubChem BioAssay AID933 (National Center for Advancing Translational Sciences (NCATS), 2007).
